Source: publication PMC5540273 (PLoS ONE, 2017)

What was measured:
Conditions in all cases: concentration: 1 μM, replicates: in singlicate; n = 1
AAK1 = tested on: AAK1
ABL1-nonphosphorylated = tested on: ABL1-nonphosphorylated
ABL1-phosphorylated = tested on: ABL1-phosphorylated
ABL2 = tested on: ABL2
ACVR1B = tested on: ACVR1B
ACVR1 = tested on: ACVR1
ACVR2A = tested on: ACVR2A
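Also: KINOMEscan kinase panel screen.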

Compound | %Inh (AAK1) [%] | %Inh (ABL1-nonphosphorylated) [%] | %Inh (ABL1-phosphorylated) [%] | %Inh (ABL2) [%] | %Inh (ACVR1B) [%] | %Inh (ACVR1) [%] | %Inh (ACVR2A) [%]
Cl.O=C(Nc1cccc(-c2nn3ncccc3c2-c2ccnc(Nc3cccnc3)n2)c1)c1c(F)cccc1F [GSK312879] | 0 | 0 | 0 | 21 | 0 | 0 | 0
Fc1cccc(COc2nnc(-c3ccc4c(c3)CCO4)o2)c1 | 26 | 25 | 0 | 22 | 0 | 0 | 0
O=C(Nc1n[nH]c2nc(-c3nccs3)c(Br)cc12)C1CCCC1 [SB-742609] | 15 | 7 | 1 | 25 | 0 | 7 | 0
CC1=C(C(=O)Nc2cc3cn[nH]c3cc2F)C(c2ccc(C(F)(F)F)cc2)CC(=O)N1 (stereo not shown) [GSK429286] | 0 | 0 | 0 | 19 | 0 | 0 | 83
CC(C)(C)c1ccc(C(=O)Nc2cn3cc(Cl)ccc3n2)cc1 | 0 | 35 | 0 | 0 | 0 | 0 | 0
Cc1cccc(-c2nc(Nc3ccc4[nH]ncc4c3)c3ccccc3n2)n1 [GW857175] | 0 | 19 | 14 | 3 | 100 | 0 | 0
CC(C)(C)c1ccc(C(=O)Nc2cn3cc(-c4cccnc4)ccc3n2)cc1 | 25 | 50 | 37 | 20 | 13 | 21 | 0
Cc1cc(NCC(c2ccccc2)c2ccccc2)nc(NCc2ccc(C(F)(F)F)cc2)n1 [GW497681] | 0 | 0 | 0 | 0 | 0 | 0 | 0
CN1C(=O)C(Nc2ccc(Cl)c(C(=O)O)c2)=C(c2ccc(Cl)cc2)C1=O [SB-404290] | 100 | 21 | 0 | 19 | 4 | 12 | 0
Cc1ccc(C(=O)Nc2ccc(Nc3ccnc4cc(-c5ccccn5)ccc34)cc2O)cc1.Cl [GW440146] | 4 | 68 | 31 | 18 | 0 | 0 | 0
